Experimental data: PubChem BioAssay AID1321 (The Scripps Research Institute Molecular Screening Center, 2008)
“And” between values parts separate entries of the source, which are not always exact repeats. Equal entries are not always repeated. Hit rate of the full screen: of about 220,000 compounds, about 2,600 (1.2%) were called active.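 The calls were made as follows: active = activation above the mean of all tested compounds plus 3 SD, set per screening run (cut at about 8.8% in these data); inactive = the rest.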 The list comes from a sample in which actives are over-represented; it also holds similar structures and randomly drawn compounds. A structure can be active in one record and inactive in another.

Each compound was assayed against Wee1-like protein kinase (Homo sapiens) (UniProt P30291) (assay: Wee1 degradation inhibitors, primary screen, cell-based, HeLa, Wee1K328M-luciferase, luminescence (AID 1321;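 also: cells exposed to compound for 20 h before luminescence read; 0% = DMSO alone and 100% = MG132 at 30 µM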)). Settings: HeLa Luc-Wee1K328M stability, at 5 µM, stronger effect = higher value, 100% = proteasome inhibitor MG132 effect.

| Structure (SMILES) | reporter increase |
| --- | --- |
| CCC(C)NC(=O)C1c2ccccc2Oc2ccccc21 (stereo not given) | 2.05% (inactive) |
| Cc1cc(C)nc(SCc2cn3c(C)cc(C)nc3n2)n1 | 1.99% (inactive) |
| Cn1c(CSCC(=O)Nc2ccccc2)nnc1SCc1ccccc1 | -1.68% (inactive) |
| CC(CNS(=O)(=O)c1ccc(Br)cc1)CN(C)C (stereo not given) | -0.62% (inactive) |
| O=C(NC(=O)c1ccccc1N1CCCCC1)Nc1ccc(Br)cc1 | -1.56% (inactive) |
| COc1ccc(N(Cc2ccccc2)S(=O)(=O)c2cccc(C(=O)O)c2)cc1 | 0.36% (inactive) |
| Cn1nccc1NS(=O)(=O)c1ccc(F)cc1 | 0.03% (inactive) |
| Cc1cc(=O)[nH]c(N/N=C/c2ccc3c(c2)OCCO3)n1 | 3.95% (inactive) |
| Cc1onc(NC(=O)c2ccc([N+](=O)[O-])o2)c1Br | 0.61% (inactive) |
| CN(C)S(=O)(=O)c1cccc(-c2nn(-c3ccccc3)cc2/C=C2\SC(=S)N(CC(=O)O)C2=O)c1 | -2.5% (inactive) |
| CCOC(=O)c1c(C)nn(-c2ncccc2NC(=O)CCC(=O)O)c1C | -3.19% (inactive) |
| Cc1[nH][nH]c(=O)c1C(c1ccc2c(c1)OCO2)c1c(C)[nH][nH]c1=O | 1.31% (inactive) |
| O=C(Nc1nc2ccc(S(=O)(=O)N3CCCC3)cc2s1)C1CCCO1 (stereo not given) | -1.26% (inactive) |
| CCn1c(-c2ccncc2)n[nH]c1=S | 1.46% (inactive) |
| O=C(Cc1ccccc1)Nc1cccc(C(=O)N/N=C/c2ccco2)c1 | -1.22% (inactive) |
| CCOc1ccc(N2C(=O)CC(N(CCc3ccc(OC)c(OC)c3)C(=S)Nc3ccccc3)C2=O)cc1 (stereo not given) | 10.8% (active) |
| COc1ccc(NC(=S)NCCNC(C)=O)cc1 | 0.16% (inactive) |
| Cc1ccc2[nH]c(=O)c(CN3CCCCC3)c(-c3ccccc3)c2c1 | 11.8% (active) |
| CC(=O)N(CCCN(C)C)c1nc2ccc(C)cc2s1 | 1.87% (inactive) |
| CC(C)CCNC(=O)C1CCC(CNc2c(N3CCC(C)CC3)c(=O)c2=O)CC1 (stereo not given) | -0.83% (inactive) |
| C=CCSc1nc(N)cc(=O)[nH]1 | 0.5% (inactive) |
| O=C1N=C(N2CCc3ccccc3C2)S/C1=C\c1ccc(O)cc1 | -2.98% (inactive) |
| Cn1c(=O)c(=O)n(C)c2cc(S(=O)(=O)NCCN3CCN(c4ccccc4F)CC3)ccc21 | 3.58% (inactive) |
| O=C1/C(=C/c2cccs2)SC(=S)N1C1CCS(=O)(=O)C1 (stereo not given) | 2.22% (inactive) |
| CC(NC(=O)C(C)(C)C)C(c1cccs1)N1CCN(Cc2ccccc2)CC1 (stereo not given) | -2.56% (inactive) |

| Structure (SMILES) | reporter increase |
| --- | --- |
| Cc1cccc(-[n+]2c(-c3cccc(Br)c3)[nH]c3nc4ccccc4nc32)c1 | 1.73% (inactive) |
| COC(=O)CN(C(=S)Nc1ccc(Cl)cc1)C1CC(=O)N(c2ccc(OC)cc2)C1=O (stereo not given) | 0.7% (inactive) |
| CNC(=O)c1csc(Cc2c(Cl)sc3ccc(Cl)cc23)n1 | 0.14% (inactive) |
| COCCn1c(=O)[nH]c(=O)c2cc(C(=O)c3cc(OC)ccc3O)cnc21 | 0.11% (inactive) |
| CCOC(=O)c1sc2nc(SC)nc(-c3ccccc3)c2c1N | 0.82% (inactive) |
| O=C(NN1C(=O)C2C(C1=O)C1C=CC2C12CC2)c1ccccc1Cl (stereo not given) | 1.5% (inactive) |
| COc1cc(C(=O)Nn2c(O)c(C3=c4ccccc4=NC3=O)sc2=S)ccc1O | -2.51% (inactive) |
| CCOC(=O)c1c(C)oc2cc(Br)c(OCC(N)=O)cc12 | 8.52% (inactive) |
| COc1ccc(-n2ncc3c(N4CCc5ccccc54)ncnc32)cc1 | 8.86% (active) |
| O=c1c2ccccc2nc(CSc2nnnn2-c2ccccc2)n1-c1ccccc1 | 5.88% (inactive) |
| CCn1nc(C(=O)OCC(=O)N2c3ccccc3CC2C)c2ccccc2c1=O (stereo not given) | -0.36% (inactive) |
| CCOC(=O)c1[nH]c(C)c(C(=O)OCC(=O)N2c3ccccc3CC2C)c1C (stereo not given) | 15.6% (active) |
| COc1ccc(CCNS(=O)(=O)c2cccc3cccnc23)cc1OC | -3.35% (inactive) |
| Cc1ccccc1Nc1nc(N)nc(CSc2ccccc2)n1 | 5.12% (inactive) |
| CN(C)CCCCCN(C)Cc1cc2ccccc2o1 | 9.64% (active) |
| Cc1ccc(/C=N/NC(=S)NC2CCCCC2)o1 | 3.18% (inactive) |
| CCOC(=O)C1CCN(C(=O)Nc2ccc(C)c(Cl)c2)CC1 | 3.42% (inactive) |
| CCOc1ccc(/C=N/Nc2nncc(-c3ccccc3)n2)cc1OC | 16.9% (active) |
| CCN(CC)C(=O)CSC(Nc1cccc(F)c1)=C(C#N)C#N | -3.44% (inactive) |
| CSc1nc(-c2ccco2)nn1C(=O)c1ccccc1Cl | -1.69% (inactive) |
| NC(=O)Cc1ccc2sc(-c3ccccc3)nc2c1 | 14.1% (active) |
| Nc1ccc(C(=O)NCc2ccccc2)cc1 | 2.22% (inactive) |
| Cc1cc(NC(=O)OC(C)C)ccc1-c1ccc(NC(=O)OC(C)C)cc1C | 0.84% (inactive) |
| CC(C)c1csc(CN2CCC(CO)(Cc3ccccc3)CC2)n1 | 11.4% (active) |
| CC(C)CNC(=O)/C=C/C(=O)O | 31.4% (active) and -2.62% (inactive) |

| Structure (SMILES) | reporter increase |
| --- | --- |
| CCOC(=O)c1ccc(NC(=O)Cn2cnc3cc(C)c(C)cc32)cc1 | -1.24% (inactive) |
| Clc1ccc(CSc2nnc3c(n2)[nH]c2ccccc23)cc1 | 4.2% (inactive) |
| O=C(CSc1nn(-c2ccc(F)cc2)c(=S)s1)NC1CCS(=O)(=O)C1 (stereo not given) | 0.51% (inactive) |
| O=C(N/N=C/c1ccco1)c1ccc(C(=O)N/N=C/c2ccco2)o1 | -0.09% (inactive) |
| Cc1ccc2nc3n(c(=O)c2c1)CCC3 | 12.8% (active) |
| O=C(Nc1ccc2c(c1)OCCO2)c1ccoc1 | 2.96% (inactive) |
| CC1CCN(Cc2nc(-c3ccc(Cl)cc3)no2)CC1 | 8.97% (active) |
| CS(=O)(=O)c1ccc2nnn(OCC(=O)Nc3cccc(C#N)c3)c2c1 | 0.86% (inactive) |
| Cc1cc(C(=O)OCC(=O)Nc2nccs2)c2ccccc2n1 | -2.08% (inactive) |
| Brc1ccc(-c2n(-c3ccccn3)c3ccccc3[n+]2-c2ccccn2)cc1 | 3.34% (inactive) |
| CCCc1nc(-c2cc3cc(C)ccc3[nH]c2=O)no1 | -2.96% (inactive) |
| CCOC(=O)COc1nc(C)cc(C(F)(F)F)c1C#N | 8.86% (active) |
| O=C(O)C#Cc1cccc2ccccc12 | 6.16% (inactive) |
| O=C(CCl)Nc1cccc(CP(=O)(c2ccccc2)c2ccccc2)c1 | 1.71% (inactive) |
| COc1ccccc1-n1cn[nH]c1=S | -1.47% (inactive) |
| O=C(COC(=O)c1ccc(NS(=O)(=O)c2cccs2)cc1O)Nc1ccc(F)cc1 | -0.64% (inactive) |
| Cc1cc(C)c2c(n1)nn1c(N3CCOCC3)cc(C)nc21 | -0.28% (inactive) |
| O=C(COc1ccccc1)N1CCN=C1SCc1cccc(F)c1 | -0.6% (inactive) |
| CCOc1ccccc1C1C(C(=O)OC)=CN(C)C=C1C(=O)OC | -2.5% (inactive) |
| CCOC(=O)N1CCN(c2c(NCCN3CCN(c4ccccc4F)CC3)c(=O)c2=O)CC1 | -1.76% (inactive) |
| CN(C)S(=O)(=O)c1cccc(NC(=S)N/N=C/C(=O)c2ccccc2)c1 | -1.91% (inactive) |
| Nc1ccc(C(=O)OCC(=O)NC2CCS(=O)(=O)C2)cc1[N+](=O)[O-] (stereo not given) | -1.54% (inactive) |
| O=C(N/N=C/c1ccco1)c1ccc(NC(=O)C2CC2)cc1 | 1.48% (inactive) |
| N#CCc1ccc(OC(=O)c2cccnc2)cc1 | -2.7% (inactive) |
| COc1cc(OC)c(OC)cc1/C=N/Nc1ncnc2c1[nH]c1ccc(C)cc12 | 0.2% (inactive) |

| Structure (SMILES) | reporter increase |
| --- | --- |
| CC(=O)Cn1ncc(N2CCOCC2)c(Br)c1=O | 1.92% (inactive) |
| CC1(C)CC(CNCCC(c2ccc(F)cc2)c2ccco2)CCO1 (stereo not given) | -2.08% (inactive) |
| O=C(Nc1cccc2ncccc12)C(Cl)(Cl)Cl | 9.1% (active) |
| NC(=S)N/N=C/c1ccc([N+](=O)[O-])cc1 | -3.91% (inactive) |
| COc1ccccc1OCc1nc2ccccc2s1 | 10.1% (active) |
| O=C(Nc1ccccc1N1CCOCC1)c1csc2c1CCCC2 | -0.73% (inactive) |
| NS(=O)(=O)c1ccc(NC(=O)COC(=O)c2ccc(Cl)nc2)cc1 | -1.21% (inactive) |
| COc1ccc(NC(=O)COC(=O)CNC(=O)C2CCCCC2)cc1 | 11.6% (active) |
| Cn1c(=O)c2c(nc(NCc3ccccc3)n2CC(N)=O)n(C)c1=O | -2.48% (inactive) |
| CCCC(=O)Nc1ccc2c(c1)nc(CCNC(=O)c1ccco1)n2C | 1.75% (inactive) |
| O=C(O)c1cccc2c1C(=O)N(C1CCCCC1)C2 | -0.13% (inactive) |
| CCCCCCCCCCCCN1C(=O)CSC1c1cccnc1 (stereo not given) | -0.61% (inactive) |
| CCN(CC(=O)Nc1ccc(Cl)c(S(=O)(=O)N(C)C)c1)Cc1nc2ccccc2c(=O)[nH]1 | 9.09% (active) |
| CN1CCN(c2ccc(CNS(=O)(=O)c3cccc(F)c3)cc2)CC1 | -0.49% (inactive) |
| COc1ccc(/C=N/Nc2nc3ccccc3o2)cc1OC | 4.92% (inactive) |
| CCn1c2ccccc2c2cc(NC(=O)COC(=O)c3cc(S(=O)(=O)N4CCCCC4)ccc3Cl)ccc21 | 11.6% (active) |
| CCCC(=O)Nc1nc2ccc(NC(=O)c3c(F)c(F)c(OC)c(F)c3F)cc2s1 | 10.8% (active) |
| O=C(NCc1ccccc1)c1ccc(CNc2c(N3CCCC3)c(=O)c2=O)cc1 | -2.66% (inactive) |
| Cc1nnc(CN(C)Cc2cn[nH]c2-c2ccc(-c3ccccc3)cc2)o1 | 10.8% (active) |
| CCOP(=O)(OCC)C(Nc1cccc(C)c1)c1ccc(F)cc1 (stereo not given) | 10.8% (active) |
| COc1ccccc1C(=O)n1nc(-c2ccccc2)nc1N | 0.74% (inactive) |
| COc1ccc(CCNC(=O)C(=O)NCC2CCNCC2)cc1OC | -1.92% (inactive) |
| COC(=O)c1sc(SC)c(S(=O)(=O)C(C)C)c1N/N=C(\C#N)S(=O)(=O)c1ccccn1 | 2.36% (inactive) |
| CCC(=O)Nc1c(S(=O)(=O)c2ccccc2)c2nc3ccccc3nc2n1Cc1ccccc1 | -1.34% (inactive) |
| Cc1ccc(-c2nc(CS(=O)CC(=O)NC3CCCC3)c(C)o2)cc1 (stereo not given) | 2.35% (inactive) |
